# Bioassay records (PubChem)
# Shn3 inh set2: inhibitors of Schnurri-3 3'UTR reporter in osteoblasts | AID 588674 | Clone20 osteoblast Shn3 3'UTR firefly luciferase, 24 h | inhibition, % at 12.5 µM | 360,000 tested, 0.52% active;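 active means mean inhibition of at least 75% with every replicate also reaching 75%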;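 further: 0% = median of neutral control wells and 100% = pilot-screen positive control compound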
# Peg3 promoter: inhibitors of Peg3 promoter. inhibition, % at 20 µM. 360,000 tested, 1.7% active. HeLa PEG-Prom luciferase reporter, luminescence, overnight;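 active means inhibition of at least 50% at 20 µM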
# TWEAK-Fn14 inh: blocks TWEAK-Fn14 interaction in a reporter cell assay. inhibition, % at 10 µM. AID 1159606. TWEAK-stimulated Fn14 reporter cells, luciferase luminescence, 8 h. 360,000 tested, 2% active; in the data active means inhibition above about 50%
# TRPM1 prom inh: inhibitors of MITF-driven TRPM1 promoter in melanoma cells. inhibition, % at 12.5 µM. 330,000 tested, 0.83% active. AID 488899. SK-MEL-5 TRPM1 promoter luciferase, 24 h;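 active means mean inhibition across replicates of 60% or more, whatever share of single replicates reaches that level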
# TROY NFkB inh: TROY signaling inhibition; 360,000 tested, 0.98% active; inhibition, % at 10 µM; Q293 LMP1-TROYcd NF-kB luciferase reporter, 4 h; AID 1347056;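 active means compounds whose plate-normalised and pattern-corrected inhibition of the luciferase reporter signal at the single screening dose is 50% or more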
# EBV LMP1 NFkB: Epstein-Barr LMP1 NF-kappaB reporter inhibition; 350,000 tested, 0.69% active; inhibition, % at 12.5 µM; LMP1-induced NF-kappaB luciferase reporter cells, luminescence; AID 504558; in the data active means inhibition above about 41%;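 further: 0% = neutral control wells and 100% = reference inhibitor control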
# * hit, by the source's call; · = not tested or not shown; ! = not active in a repeat. Most compounds without a hit are left out; they make up all but 4.1% or so of the library.
SMILES,Shn3 inh set2,Peg3 promoter,TWEAK-Fn14 inh,TRPM1 prom inh,TROY NFkB inh,EBV LMP1 NFkB
CCCCCCCCCCOC(=O)Cn1c(COc2ccc(Cl)cc2)[n+](C)c2ccccc21,96.3*,98.3*,18.7,28.4,42.7,7.0
Cc1[nH]c2c(C)cccc2c(=O)c1CN1CCCCCC1,-15.2,-22.5,-14.2,-6.1,-16.9,-5.6
CCOc1ccc(/C=N/NC(=O)c2c(-c3ccccc3)noc2C)cc1,18.6,18.4,10.1,-12.5,-4.7,-3.1
CC1=C(CC(=O)O)c2cc(F)ccc2C1=Cc1ccc(S(C)(=O)=O)cc1,-2.9,8.6,-2.9,2.3,0.4,83.5*
CS(=O)(=O)Nc1cccc(NC(=O)c2cccc3c(-c4cccnc4)coc23)c1,-12.5,43.7,15.4,·,-2.2,·
O=C(NC(NC(=S)Nc1c(Cl)cccc1Cl)C(Cl)(Cl)Cl)c1cccc([N+](=O)[O-])c1 (stereo not drawn),47.7,51.6*,59.9*,-3.6,45.3,-9.4
CC1CCN(CCCNC(=O)c2cc3c(s2)-c2ccccc2OC3)CC1,-15.0,61.9*,-16.0,45.5,-11.3,-1.3
CC1=C(C)/C(=N\OS(=O)(=O)c2ccc(C)cc2)C=CC1=O,94.8*,106.1*,92.6*,47.9,-17.3,-5.8
COc1cc(C2C(C#N)=C(N)Oc3cc4c(cc32)OCO4)cc(OC)c1OC (stereo not drawn),-7.3,-22.5,-2.3,77.1*,28.2,7.1
Cc1ccc(C(=O)/C=C/c2ccc(F)cc2)o1,-13.2,-41.0,-2.6,-16.7,-68.7,-18.6
CC(=O)c1c(C)[nH]c(C(=O)COC(=O)CN2C(=O)C3CCCCC3C2=O)c1C (stereo not drawn),-2.8,-5.3,16.9,9.7,12.7,0.9
Cc1ccc(-n2c3c(cc(C(=O)NCC(=O)c4ccccc4)c2=O)C(=O)CCC3)cc1,-10.1,16.7,92.8*,2.3,15.1,1.9
Cc1nc2nc(NC(=O)c3ccco3)nn2c(C)c1Cl,-62.3,-160.2,-7.0,-57.1,-17.9,-18.9
FC(F)(F)c1nc(N2CCCC2)ncc1-c1nnnn1-c1ccccc1,82.2,31.1,51.1*,9.4,17.7,7.8
Cc1ccc(N(C)C(=O)C2CCCN2S(=O)(=O)c2ccc3c(c2)n(C)c(=O)c(=O)n3C)cc1 (stereo not drawn),-11.2,6.3,65.6*,-3.2,-5.4,2.8
Oc1c(CN2CCOCC2)cc(COCc2ccccc2)c2cccnc12,89.6*,49.5,15.3,84.6*,8.5,76.0*
Cc1cc([N+](=O)[O-])ccc1NC(=O)CN1CCN(Cc2ccccc2)CC1,9.0,7.4,-28.1,9.6,-2.9,8.0
C/C=C1\NC(=O)[C@H](CC(N)=O)N(C)C(=O)C([C@@H](C)O)NC(=O)C(CCCc2ccc(OC)cc2)NC(=O)[C@H](C(C)C)NC(=O)/C(=C\C)NC(=O)[C@H](O)[C@@H](C[C@@H](O)CCCCCCC)NC(=O)[C@H](C)NC(=O)CN(C)C(=O)[C@H](CCC(N)=O)NC1=O (stereo partly drawn),10.8,17.6,5.8,-3.0,-11.9,1.5
Cc1ccc(-n2nnnc2-c2cnc(N3CCCC3)nc2C(F)(F)F)cc1,81.8,20.7,33.1,16.1,21.4,2.3
O=C(CCC(=O)OCC(F)(F)C(F)F)Nc1ccc(F)cc1F,-5.4,12.2,-0.5,2.2,-8.6,-2.1
CCOC(=O)COc1ccc(Br)cc1/C=C\c1[nH]c(=O)[nH]c(=O)c1[N+](=O)[O-],4.6,-9.8,74.3*,14.5,3.5,2.5
CCc1nnc(NC(=O)C2Cc3ccccc3CN2S(=O)(=O)CC)s1 (stereo not drawn),-0.9,-41.5,0.8,-7.1,-24.5,-1.5
Cc1cc(=O)[nH]c(N/N=C/c2c[nH]c3ccccc23)n1,-2.3,-36.2,9.8,-6.9,6.4,-12.0
Cc1c(Cl)cccc1NC(=S)NCCc1ccc(F)cc1,2.4,15.8,71.2*,-8.2,-1.5,-9.2
Cc1nc(N2CCN(C(=O)COc3ccccc3)CC2)c2c(C)c(C)sc2n1,30.2,26.7,50.2*,25.5,39.3,8.4
SMILES,Shn3 inh set2,Peg3 promoter,TWEAK-Fn14 inh,TRPM1 prom inh,TROY NFkB inh,EBV LMP1 NFkB
O=C(Nc1ccc(OCC(F)(F)C(F)F)c(C(F)(F)F)c1)c1ccccc1O,78.5,-59.9,45.9,63.2*,44.5,23.3
COc1ccc([N+](=O)[O-])cc1Nc1c2ccccc2nc2ccccc12,34.5,58.2*,-14.1,31.5,2.5,14.2
CCc1ccccc1N(CC(=O)N1CCCC1)S(C)(=O)=O,-5.3,2.7,3.5,-13.7,-0.4,8.7
CC(=O)OCC(=O)[C@@]1(O)CC[C@H]2[C@@H]3CCC4=CC(=O)CC[C@]4(C)[C@H]3[C@@H](O)C[C@@]21C,3.6,6.1,1.1,-7.9,16.8,86.1*!
COC(=O)c1c(NC(=O)Cc2ccccc2)sc2c1CC(C)(C)NC2(C)C,-13.9,6.7,-2.0,-3.9,-10.1,1.3
Cc1ccc(C)c(N=Nc2ccc(O)c3ncccc23)c1,85.8*,0.4,81.4*,63.6*,77.9*,61.3*
O=C(NCc1ccc2c(c1)OCO2)c1nc(S(=O)(=O)Cc2ccccc2F)ncc1Cl,94.7*,105.5*,78.9*,90.7*,76.1*,11.4
COc1ccc(-c2cc(CNC(=O)CCl)on2)cc1,-13.3,-28.2,76.4*,6.6,·,-24.1
CC(=O)N/C(=N\c1nc(C)cc(C)n1)Nc1ccccc1Cl,20.4,7.5,-14.0,4.6,-5.5,-3.0
O=C(O)c1ccc(N/N=C/c2cn(Cc3ccc(F)cc3)c3ccccc23)cc1,-44.0,-117.6,51.7*,-17.7,33.2,-9.6
COc1cc(S(=O)(=O)N2CCOCC2)cc(C(=O)OCC(=O)NC2CCCCC2)c1OC,-13.8,-4.7,-1.7,7.3,-4.1,0.9
O=C1C(=C2CCCCC2)SC(=S)N1Cc1ccco1,-8.5,30.5,1.2,11.3,-15.4,44.2*
CCOC(=O)C1(Cc2ccc(OC)cc2)CCN(S(C)(=O)=O)CC1,1.3,9.1,-19.2,4.3,-12.8,1.3
CCn1c(=O)c2cc(C(=O)Nc3ccc(OC)cc3OC)sc2c2ccccc21,-1.0,17.4,-24.7,35.5,-3.0,-29.4
CC1(C)CC(NC(=O)c2ccccc2NS(=O)(=O)c2ccc(Br)cc2)CC(C)(C)N1,-17.7,6.6,-3.1,-9.2,-4.5,5.1
COc1ccccc1NCC(O)COc1ccc(C(C)(C)C)cc1 (stereo not drawn),51.6,-0.8,-24.7,-23.2,-26.8,2.1
Cc1nc2[nH]c(=S)[nH]c2cc1Br,4.5,9.2,1.1,9.4,11.6,0.4
COc1ccc(Nc2nc(-c3cccc([N+](=O)[O-])c3)nc3ccccc23)cc1,-6.4,43.2,79.6*,-2.4,24.7,-5.0
CC(OC(=O)Cn1[nH]c(=O)c2ccccc2c1=O)C(=O)Nc1ccc(Cl)cn1 (stereo not drawn),-15.3,-7.7,-7.6,-2.6,6.8,1.3
CC(=O)c1ccc(OCC(O)CN2CCN(CCN3C(=O)c4cccc5cccc(c45)C3=O)CC2)cc1 (stereo not drawn),10.6,50.0*,-56.2,-3.3,7.8,-6.7
COc1cccc(CNC(=O)C2CSC3(C)CCC(=O)N23)c1 (stereo not drawn),1.5,-13.0,4.8,-2.4,-0.7,4.3
CC1(C)CC(NC(=O)c2cccc(S(=O)(=O)Nc3cccc(Cl)c3)c2)CC(C)(C)N1,2.7,7.9,13.8,-16.2,-1.7,-4.5
CC1(Cc2cccc(F)c2)C(=O)Nc2ccc(S(=O)(=O)NC3CCCCC3)cc21 (stereo not drawn),-3.2,33.1,14.6,·,5.0,·
